The nature of assay [1]: NCI Yeast Anticancer Drug Screen. Data for the rad50 strain (AID 155).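 Also: 0% = growth of vehicle-only cultures of the same strain.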 As to conditions: S. cerevisiae rad50 strain growth inhibition; at 50.0 µM; stronger effect = higher value. An outline of the steps:
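Growth of the mutant yeast was measured after compound exposure and referenced to vehicle-treated cultures.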

A short description of assay [2]: NCI Yeast Anticancer Drug Screen. Data for the mec2-1 strain (AID 157). Particulars: S. cerevisiae mec2-1 strain, at 50.0 µM, stronger effect = higher value. The essentials:
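Readout is yeast growth inhibition, normalised to vehicle-treated controls, in the mec2-1 strain exposed to compound.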

A short description of assay [3]: NCI Yeast Anticancer Drug Screen. Data for the sgs1 mgt1 strain (AID 161).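 Also: 0% = growth of cultures given vehicle only.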 Particulars: S. cerevisiae sgs1 mgt1 strain, at 50.0 µM, stronger effect = higher value. An outline of the steps: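 Percent growth inhibition was derived by comparing compound-exposed mutant yeast with vehicle-exposed cultures. The strain carries alterations in DNA damage repair.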
The nature of assay [4]: NCI Yeast Anticancer Drug Screen. Data for the cln2 rad14 strain (AID 165).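 Also: 0% = growth equal to vehicle treated cultures.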 As to conditions: S. cerevisiae cln2 rad14 strain, at 50.0 µM, stronger effect = higher value. The essentials:
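Relative to vehicle controls, growth inhibition of compound-treated cln2 rad14 yeast was recorded.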

A short description of assay [5]: NCI Yeast Anticancer Drug Screen. Data for the bub3 strain (AID 167). Particulars: S. cerevisiae bub3 mutant strain, at 50.0 µM, stronger effect = higher value. The essentials:
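Whole-cell yeast assay. The mutant strain was incubated with compounds, and growth inhibition was determined by comparison with vehicle-treated cells.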

Assay [6] in a line: NCI Yeast Anticancer Drug Screen. Data for the mlh1 rad18 strain (AID 175). As to conditions: S. cerevisiae mlh1 rad18 strain growth inhibition; at 50.0 µM; stronger effect = higher value. An outline of the steps:
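Test agents were incubated with a yeast strain of defined genotype (DNA damage repair defect). Inhibition of growth was derived by comparison with vehicle-exposed cultures.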

The panel holds about 79,000 compounds, 15% with a hit somewhere; the sample as a whole holds those more often. Values without a mark were called inactive. The source made the active and inactive calls. Rule as the data show it: active = growth inhibition above about 70%; inactive = the rest. Where a SMILES comes first, the peptide text is derived from it. [ ]: non-standard residue; d: D form. The star is where a group is joined. Phe(4-NO2) = N[CH](Cc1ccc([N+](=O)[O-])cc1)C(=O)O; Boc = CC(C)(C)OC(=O)*; OtBu = CC(C)(C)O*

In the case of `CC[P+](C)(C)c1ccccc1`, the growth inhibition is 30.9% in assay [1]; -0.8% in assay [2]; 2.1% in assay [3]; 7.55% in assay [4]; 11.7% in assay [5]; 2.75% in assay [6].

With `[N-]=[N+]=Nc1ccccc1-c1ccccc1[N+](=O)[O-]`, the growth inhibition in assay [1] was 35%; in assay [2], -6.3%; in assay [3] it was 40.3%; in assay [4], 0.4%; in assay [5], -6.4%; in assay [6] it was 28.6%.

As for `CCC(CC)COC(=O)CC(C)=O`, the growth inhibition was 18.2% in assay [1]; 52.9% in assay [2]; 6.9% in assay [3]; 86.8% (active) in assay [4]; 28.2% in assay [5]; 33.4% in assay [6].

Regarding `CCCCCCCCCCCC(=O)N/N=C/c1ccccc1OC`, the growth inhibition was -0.65% in assay [1]; 7.25% in assay [2]; -10.3% in assay [3]; -18.8% in assay [4]; 4% in assay [5]; 12.6% in assay [6].

For the compound `CC(C)(C)OC(=O)NCCc1ccc(N)cc1`, the growth inhibition in assay [1] is -18.1%; in assay [2], -5.55%; in assay [3], 22.9%; in assay [4], -0.7%; in assay [5], 8.05%; in assay [6], -10.2%.

Take `O=c1[nH]c(/C=C(\O)c2ccncc2)nc2ccccc12`: the growth inhibition is -7.6% in assay [1]; -23.2% in assay [2]; -6.45% in assay [3]; 12% in assay [4]; -9% in assay [5]; -17.9% in assay [6].

For the compound `CC(=O)NC(CCC(=O)OC(C)(C)C)C(=O)NC(CCC(=O)OC(C)(C)C)C(=O)NC(Cc1ccc([N+](=O)[O-])cc1)C(=O)NC(CCCCNC(=O)OC(C)(C)C)C(=O)NC(CCCCNC(=O)OC(C)(C)C)C(=O)NCC(=O)O` (stereo not given) (Ac-E(OtBu)E(OtBu)[Phe(4-NO2)]K(Boc)K(Boc)G-OH; configuration not given here), the growth inhibition in assay [1] was -31.4%; in assay [2] it was -19.4%; in assay [3], -22.6%; in assay [4], 13.4%; in assay [5] it was -8.2%; in assay [6], -27.3%.

With `O=C(O)Cc1[nH]c(=O)[nH]c(=O)c1CCl`, the growth inhibition in assay [1] was -27.9%; in assay [2], -7.75%; in assay [3] it was -10.1%; in assay [4], -1.3%; in assay [5] it was -19.2%; in assay [6] it was -18.1%.

Turning to `c1ccc(N=C(C(=Nc2ccccc2)c2ccccc2)c2ccccc2)cc1`, the growth inhibition in assay [1] is 4.7%; in assay [2], 13.6%; in assay [3], 3.65%; in assay [4], -67.8%; in assay [5], 4.65%; in assay [6], -9.05%.

In the case of `CCOCCOCCOC12C(=O)C(Cl)=C(Cl)C(=O)C13C1CC2C(Cl)C13` (stereo not given), the growth inhibition in assay [1] was 99.4% (active); in assay [2], 99.5% (active); in assay [3], 98.9% (active); in assay [4] it was 98% (active); in assay [5] it was 98.7% (active); in assay [6] it was 98.2% (active).

Take `O=C(OCC(O)C(O)C(O)COC(=O)c1ccccc1)c1ccccc1` (stereo not given): the growth inhibition in assay [1] is -11.6%; in assay [2], -5.05%; in assay [3] it was -25.4%; in assay [4], -23.6%; in assay [5], -22.8%; in assay [6] it was -13.1%.

As for `FC(F)(F)c1ccccc1N=Cc1cccs1`, the growth inhibition was -12.1% in assay [1]; -9.55% in assay [2]; 23.1% in assay [3]; 3.05% in assay [4]; 13.4% in assay [5]; 20.3% in assay [6].

Take `Cc1ccc(NCC(O)CN2CCCC2)cc1` (stereo not given): the growth inhibition in assay [1] was 12.3%; in assay [2], 5.35%; in assay [3] it was 12.5%; in assay [4], -26.4%; in assay [5], -14.9%; in assay [6] it was 12.1%.

Consider `CSc1nc(N)c(N)c(N)n1`, for which the growth inhibition in assay [1] is 0.1%; in assay [2], 2.9%; in assay [3], -2.75%; in assay [4] it was -21.8%; in assay [5] it was 11.8%; in assay [6], 14.4%.

Turning to `CCCCN1C[C@H](OC(=O)CCC)[C@@H](OC(=O)CCC)[C@H](OC(=O)CCC)[C@H]1COC(=O)CCC`, the growth inhibition in assay [1] was -18.4%; in assay [2], -15.7%; in assay [3], -11%; in assay [4], -5.3%; in assay [5], -23.9%; in assay [6], -15.7%.

As to `N#CC(C(=O)C(=O)Nc1cccc(C(F)(F)F)c1)c1c(Cl)cccc1Cl` (stereo not given), the growth inhibition in assay [1] is 10.1%; in assay [2] it was 11.6%; in assay [3], 17.1%; in assay [4], -35%; in assay [5] it was -1.7%; in assay [6], 2.15%.

As for `O=C(O)CNC(=S)SCc1ccccc1`, the growth inhibition in assay [1] was 10%; in assay [2], -11.9%; in assay [3], -11.1%; in assay [4] it was -35.8%; in assay [5], 11.2%; in assay [6], 10.8%.

On to `Clc1cc(Cl)c(SSc2cc(Cl)c(Cl)cc2Cl)cc1Cl`, for which the growth inhibition in assay [1] was -11.6%; in assay [2], 1.15%; in assay [3], -18.1%; in assay [4], -71.5%; in assay [5], 0.75%; in assay [6] it was -22.6%.

As to `CC1NC(=O)C(C)C(c2ccccc2)N(N=O)C1c1ccccc1` (stereo not given), the growth inhibition in assay [1] was -10.7%; in assay [2], 7.8%; in assay [3], 14.6%; in assay [4], 0.05%; in assay [5], -25.6%; in assay [6], 11%.

For `O=C(CO)c1ccc(-c2ccccc2)cc1`, the growth inhibition in assay [1] is -8%; in assay [2], -12.4%; in assay [3] it was -19.1%; in assay [4], -12.7%; in assay [5], 4.95%; in assay [6], 16.2%.
